From PubChem BioAssay AID743279 (National Center for Advancing Translational Sciences (NCATS), 2014)
About 17,000 (4.7%) of roughly 360,000 compounds were called active. Another 5% or so got no clear call; they are omitted. For the sample, actives were picked, then their nearest neighbours and some compounds at random. Values without a mark were called inactive. Rule as the data show it: active = activity change below about -50%; inconclusive = mostly about -30% to -49%; inactive = weaker than that.

Assay: qHTS for Inhibitors of Inflammasome Signaling: IL-1-beta AlphaLISA Primary Screen
Settings: THP-1 LPS/ATP IL-1B secretion, 16 h; at 57.5 µM, hits give low values
Procedure, shortened: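 THP-1 cells pretreated 1 hr with compounds (up to 57.5 uM final), then stimulated with LPS (250 ng/mL final) plus ATP (1.25 mM final); secreted IL-1B measured by AlphaLISA after 16 hr, decreased signal indicating inhibition.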
% is scaled to controls: 0 for no effect and ±100 for the full control effect.

Compound | activity change
N#Cc1ccc(/C=C2\CCn3c2nc2cc(C(=O)O)ccc2c3=O)cc1 | -13.5%
Oc1c(CN2CCOCC2)ccc(CN2CCOCC2)c1O | 14.4%
CC(=O)c1cccc(-c2cnc3c(NC=O)cc(-c4cccc(C(=O)N(C)C)c4)cn23)c1 | 107%
CCOC(=O)[C@]12CCCC=C1N(CCC1=CCCCC1)C(=O)[C@H](CC(=O)NCCCCc1ccccc1)C2 | -17.5%
FC(F)(F)C1CCCN(c2nsc3ccccc23)C1 (stereo not given) | -76% (active)
CCOC(=O)N1CCN(C(=O)c2ccc(CN(c3ccc(C)c(C)c3)S(C)(=O)=O)cc2)CC1 | 1.54%
COC1=CC(=O)OC(C)(c2ccccc2)C1 (stereo not given) | 9.74%
COc1ccccc1NC(=O)Nc1nnc(Cc2ccc(F)cc2)s1 | 28.6%
COc1ccc(C(=O)NC(=S)N2CCCCC2c2cccnc2)cc1OC (stereo not given) | -16.3%
COc1cc(OC)cc(C2=Cc3ccccc3C(CC(=O)c3ccco3)N2c2ccc(-c3cnc(OC)nc3)cc2)c1 (stereo not given) | 3.59%
C[C@H](CO)N1C[C@H](C)[C@H](CN(C)CC2CC2)Oc2ccc(NC(=O)CCN3CCOCC3)cc2C1=O | 18.8%
Cc1ccc(NC(=O)Cn2c(C)csc2=O)cc1 | -15.7%
C[C@H](CO)N1C[C@H](C)[C@@H](CN(C)S(=O)(=O)c2ccc(Oc3ccccc3)cc2)OCc2cn(nn2)CCCC1=O | 4.67%
CC(C)C[C@H]1CNC(=O)C(=O)N1C[C@H]1CCCN1C[C@H](Cc1ccc(O)cc1)N1C[C@H](CC(C)C)N(CC2CCCCCC2)C(=O)C1=O | -60.7% (active)
Cc1ccc(S(=O)(=O)N[C@H]2CCC[C@@H]2O)cc1 | 6.2%
Cc1cn(C2CC(O)C(CO)O2)c(=O)n(CCCc2ccccc2)c1=O (stereo not given) | 0%
C/C(=N/NC(=O)CC(=O)N/N=C(\C)c1ccc([N+](=O)[O-])cc1)c1ccc([N+](=O)[O-])cc1 | 26.9%
COc1cc(NC(=O)NCC2CCN(Cc3ccc(C)cc3)CC2)cc(OC)c1OC | -6.99%
COc1cc(C(=S)N2CCOCC2)cc(OC)c1OC(=O)c1ccc([N+](=O)[O-])cc1[N+](=O)[O-] | -15.3%
N#C/C(=C/c1ccc(N2CCOCC2)o1)C(=O)N1CCOCC1 | -6.13%
C[C@H](CO)N1C[C@H](C)[C@H](CN(C)C(=O)Nc2ccc3c(c2)OCO3)Oc2ncc(Br)cc2C1=O | -12.4%
COc1ccc(C(=O)C(C)OC(=O)c2cccc(S(=O)(=O)Nc3c(C)n(C)n(-c4ccccc4)c3=O)c2)cc1 (stereo not given) | -73.2% (active)
O=C(COc1ccccc1Cl)Nn1cnnc1 | 26.3%

Compound | activity change
CCN(C(=O)COC(=O)c1ccccc1O)c1cccc2ccccc12 | -54.8% (active)
CCOc1ccc(NS(=O)(=O)c2ccc(C(=O)NCC3CCCO3)cc2)cc1 (stereo not given) | 8.79%
Cc1cccc(C)c1NC(=O)C(c1ccccc1)N1CC(=O)Nc2ccccc21 (stereo not given) | -11%
Fc1ccccc1COc1ccccc1CNCc1ccncc1 | -61.1% (active)
N#CCSc1nc2c(c(=O)n1Cc1ccccc1)C1(CCCC1)Cc1ccccc1-2 | 4.25%
C[C@H]1CN([C@@H](C)CO)C(=O)c2cc(Br)cnc2O[C@H]1CN(C)S(=O)(=O)c1cccs1 | -17.5%
CCc1c(C)sc(NC(=O)c2cccs2)c1C(N)=O | -92.1% (active)
Cc1cccc(N2C(=O)c3ccc(C(=O)Nc4cccc(C(=O)O)c4)cc3C2=O)c1 | 10.8%
NC(=O)C1(Nc2ccc([N+](=O)[O-])cc2)CCCC1 | -4.02%
O=C(NCc1cccnc1)c1cc(C2CCCN(C(=O)CCCc3ccccc3)C2)on1 (stereo not given) | 24.4%
O=C1NC(=O)C(CCc2ccccc2)(c2ccccc2)N1 (stereo not given) | -4.4%
COc1ccc2cc1Oc1ccc(cc1)C[C@H]1c3cc(c(OC)cc3CCN1C)Oc1c(O)c(OC)cc3c1[C@H](C2)N(C)CC3 | -107% (active)
Cc1onc(NC(=O)c2ccc([N+](=O)[O-])o2)c1Br | -79.8% (active)
O=C(Nc1cnn(Cc2ccc(Cl)cc2)c1)C1CCCC1 | -16.9%
CN(C)Cc1ccc(F)cc1Sc1cc(Cl)ccc1Cl | 4.08%
COc1cccc(-n2cc3c(c2-c2ccccc2)c(=O)n(C)c(=O)n3C)c1 | 18.5%
ClC1(Cl)CC1CSc1ncn[nH]1 (stereo not given) | -1.77%
CCCCn1c(N)c(N(CC(C)C)C(=O)c2ccc(-n3c(C)ccc3C)cc2)c(=O)[nH]c1=O | -61.6% (active)
Cc1nc(SCC(=O)c2ccccc2)c([N+](=O)[O-])[nH]1 | 23.3%
Cc1cccc(NC(=O)c2sc3nc(N4CCOCC4)c4c(c3c2N)CCCC4)c1 | 11.3%
O=C1NCC(Nc2ccccc2)C(=O)N1 (stereo not given) | 11.9%
CC(NC(=O)COC(=O)c1ccc2ccccc2n1)c1ccccc1 (stereo not given) | 2.13%
COc1ccc(/C(C)=N\NC(=O)c2ccc(-c3ccccc3)cc2)c(F)c1 | 7.94%

Compound | activity change
CC(=O)Nc1cc(-c2ccc(N3CCN(C)CC3)cc2)cn2c(-c3ccc(F)cc3)cnc12 | -91.8% (active)
Cc1cccc(NS(=O)(=O)c2ccc(C)c(C(=O)NCC(c3ccccc3)N(C)C)c2)c1 (stereo not given) | -29.1%
O=C(Nc1ccc(F)c([N+](=O)[O-])c1)C1CC(=O)N(Cc2ccccc2)C1 (stereo not given) | -91% (active)
O=C(CNC(=O)c1cc(S(=O)(=O)N2CCOCC2)ccc1N1CCCC1)Nc1ccc(F)c(F)c1 | -54% (active)
COc1cc(CCN=Cc2ccccc2O)c([N+](=O)[O-])cc1OC | 13.4%
O=C(Nc1ccc(Cl)cn1)c1ccc2c(c1)OCCO2 | 2.51%
N#Cc1c(N)nc2c3c(sc(=N)c2c1N)NC(=O)CC3c1ccccc1Cl (stereo not given) | 36.3%
O=C(COC(=O)c1cccc(Cl)c1Cl)NC1CCCCCC1 | 4.38%
CCn1cc(C(=O)NCCCN2CCCCCC2)c(=O)c2cc(S(=O)(=O)N3CCc4ccccc4C3)ccc21 | -60.8% (active)
COc1ccc(-c2cc(C(=O)NCCCN3CCCC3=O)c3ccccc3n2)cc1OC | 0%
CCCN(CCC)CC(O)COc1ccccc1C(=O)Nc1ccccc1 (stereo not given) | -6.43%
O=[N+]([O-])c1ccccc1OCCCCN1CCCCC1 | 15.9%
Cc1cccc(-n2ncc(Cl)c(Cl)c2=O)c1 | -100% (active)
COc1cc(CN2CCNC(=O)C2CC(=O)NCCc2ncccc2C)cc(OC)c1 (stereo not given) | 16.2%
CCOC(=O)[C@@H]1[C@H]2COc3ccc(Br)cc3[C@H]2N2C(=O)N(c3ccc(Cl)cc3)C(=O)[C@@]12C | 8.14%
O=C(CN1C(=O)NC2(CCCCC2)C1=O)NCCC1=CCCCC1 | 21.6%
CC(C)(C)N1C(=O)c2c(C(=O)OCc3ccccc3)[nH]c(-c3ccccc3)c2C1=O | 11.9%
CCc1noc(C)c1C(=O)NNC(=O)c1ccc(F)cc1 | 10.8%
CCOC(=O)C1(Cc2ccccc2C(F)(F)F)CCN(C(=O)c2cc(C)n(C)n2)CC1 | 58%
Cc1cc(Nc2ccc(C)c(C)c2)n2ncnc2n1 | 3.66%
CN1CCN(S(=O)(=O)c2cccc(C(=O)Nc3cccc(S(N)(=O)=O)c3)c2)CC1 | 6.7%
CCc1cc2c(NC(Cc3ccccc3)C(=O)O)ncnc2s1 (stereo not given) | 0%
CCCCCCN1CCN(C2CN(Cc3cn(CCCCCC)nn3)S(=O)(=O)C2)CC1 (stereo not given) | -17.7%

Compound | activity change
Fc1ccc(Cn2nnnc2C(c2cccs2)N2CCCCCC2)cc1 (stereo not given) | -13.3%
O=C1c2cccc3c([N+](=O)[O-])ccc(c23)C(=O)N1CC1CCCO1 (stereo not given) | -98.7% (active)
O=C1OCC2=C1C(c1ccc(Cl)cc1)c1cc3c(cc1O2)OCO3 (stereo not given) | -0.909%
COc1ccc(CCNc2cc(C)nc3c(-c4ccc(Cl)cc4)c(C)nn23)cc1OC | 15.4%
CCOC(=O)CSc1nccc(N(C)C)c1C#N | -70.3% (active)
OC(COc1ccccc1)CN1CCN(c2cccc(Cl)c2)CC1 (stereo not given) | 14.3%
O=C(Nc1ccc2c(c1)OCCO2)c1ccoc1 | -12.9%
CCc1ccc(C(=O)N2CCN(S(=O)(=O)c3sc(C(=O)O)c(C)c3C(=O)O)CC2)cc1 | 20.6%
C=CCn1c(SCC(=O)c2ccc(Br)cc2)nnc1C(C)NC(=O)Cc1ccc(OC)cc1 (stereo not given) | 18.8%
C=CC[C@H](CC(=O)N(CCO)Cc1ccccc1)C(=O)N[C@@H](COC(=O)[C@@H](CC=C)Cc1ccc(F)cc1)Cc1ccccc1 | -67.6% (active)
CCOC1=C2[C@@H](CN(S(=O)(=O)c3ccc(C)cc3)[C@H]2c2ccccc2F)[C@H]2C(=O)N(Cc3ccccc3)C(=O)[C@H]2C1 | 0.677%
C[C@H]1Cn2cnc(C(=O)N[C@H](C)c3ccccc3)c2C(=O)N1 | 56.9%
CCS(=O)(=O)Nc1cccc(-c2cc(-c3ccccc3)c3cc(C)ccc3n2)c1 | -99.4% (active)
CCNC(=S)Nc1ccc2c(c1)c(=O)n(C)n2Cc1ccc(Cl)cc1 | -17.7%
CCOC(=O)N1CCN(C(=O)C2CC(c3ccc(F)cc3)=NO2)CC1 (stereo not given) | -3.7%
COc1ccccc1NC(=O)C[n+]1ccccc1 | 33.7%
CCOC(=O)N(C)c1c(CC)nc2c(OCc3ccccc3C(=O)OC)cccn12 | 6.05%
O=C(NCC1CCCO1)c1cc2c([nH]c3ccccc32)c(-c2ccc(F)cc2)n1 (stereo not given) | -10.2%
N#Cc1ccc(-c2nc3c(Cl)cc(C(F)(F)F)cn3c2Cc2ccccc2C(F)(F)F)cc1 | 23.1%
Oc1[nH]c2ccccc2c1N=Nc1c(F)c(F)c(F)c(F)c1F | -7.81%
O=C(O)CSc1c2c(nc3cc(C(=O)Nc4cccc(C(F)(F)F)c4)ccc13)CCCC2 | -26.7%
